Measured values published in PubChem BioAssay (NCI).
Several values for one entry are separate records, joined by “and”; a condition that tells them apart may be missing. Equal values may be shown once. Compounds without any hit were thinned out: in the full panel of roughly 83,000, 20% have a hit.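 Interpretation: 100, growth as untreated; towards 0, rising growth inhibition; 0, no net growth; 0 to -100, cell death. Compounds scoring below 10 were considered active.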 Activity calls are given as the source filed them.

Each compound was assayed on SF-539 CNS (assay: NCI-60 one-dose screen, 48 h (100 = growth as untreated, 0 = no growth, -100 = all killed)). Conditions: 10 µM unless noted.

Compound	growth
ON=C1CCCCCCCC1	92.1% (inactive) and 102% (inactive)
CCOC(=O)N(O)c1ccc(/C=C/c2ccccc2)cc1	96.5% (inactive) and 85.1% (inactive)
O=S(=O)(O)c1ccc(N=Nc2ccc(N=Nc3cccc4ccccc34)c(S(=O)(=O)O)c2)cc1	102% (inactive)
COc1ccc(-c2nn3c(-c4cc(F)c(Cl)cc4Cl)nnc3s2)cc1	47% (inactive)
CCc1c2c(nc3ccc(OCc4ccc(B5OC(C)(C)C(C)(C)O5)cc4)cc13)-c1cc3c(c(=O)n1C2)COC(=O)[C@]3(O)CC	-35.6% (active)
O=C(O)c1ccccc1Cc1ccc(F)c2ccccc12	117% (inactive) and 107% (inactive)
CCCCC1COc2cccc3c2N1C=C/C3=C\C(=O)N(C)c1cccc(Cl)c1 (stereo unspecified)	104% (inactive)
COc1ccc(/C=C2\COc3ccc(O)c(O)c3C2=O)c(OC)c1OC	-9.26% (active)
CC12OC(CC(O)C1O)n1c3ccccc3c3c4c(c5c6ccccc6n2c5c31)C(=O)N(CCN1CCOCC1)C4=O (stereo unspecified)	6.03% (active)
COc1ccc(/C=N/C2=C(C#N)C(c3ccccc3)c3c(ccc4ccccc34)O2)cc1 (stereo unspecified)	6.89% (active)
COc1ccc(-c2cc3cnc4ccccc4c3oc2=O)cc1	102% (inactive)
O=C(/C=C/c1ccc(F)cc1)Nc1ncc(Cc2ccc(F)cc2)s1	22% (inactive)
COc1cc(/C=C2\CCC/C(=C\c3cc(CN4CCCC4)c(O)c(OC)c3)C2=O)cc(CN2CCCC2)c1O	23% (inactive)
CN(C)CCCn1c2c(c3ccc(N4CCNCC4)cc3c1=O)C(=O)c1ccccc1-2	52.7% (inactive)
C=CCOc1ccc(/C=C2\SC(=S)N(CCc3ccc(O)cc3)C2=O)cc1	82.7% (inactive)
CCOC(=O)C1=C(C)N=C2SC=C(c3ccc(F)cc3)N2[C@H]1c1cn(-c2ccccc2)nc1-c1ccc(Cl)cc1	101% (inactive)
COc1ccc(/C=N/NC(=O)CN2CCN(c3cc4c(cc3F)c(=O)c(C(=O)O)cn4C3CC3)CC2)cc1O	101% (inactive)
COc1cccc(C2C(C#N)=C(N)Oc3cc(OCCCCCC[P+](c4ccccc4)(c4ccccc4)c4ccccc4)ccc32)c1 (stereo unspecified)	-58.1% (active)
Cc1nn(-c2nc(-c3cc4ccccc4oc3=O)cs2)c(C)c1N=Nc1ccccc1	102% (inactive)

Compound	growth
Cn1cc2c(=O)nc3c(-c4nc5ccccc5[nH]4)n[nH]n3c2n1	97% (inactive)
O=C1c2cccc3cccc(c23)C(=O)N1N1C(=O)c2cccc3c(N4CCNCC4)ccc(c23)C1=O	100% (inactive)
Cc1nc2sc(C(=O)Nc3cccc4ncccc34)c(N)c2cc1C(C)O (stereo unspecified)	82.4% (inactive)
CCOC(=O)c1nc2c3ccccc3cnn2c1C(=O)c1ccc(OC)cc1	97.7% (inactive)
O=C1/C(=C/c2ccccc2[N+](=O)[O-])Cc2ccccc21	24.2% (inactive) and 34.3% (inactive)
COc1cc(/C=C2/C=C(c3ccc(C(C)(C)C)cc3)N(CCc3ccc(S(N)(=O)=O)cc3)C2=O)cc(OC)c1OC	59% (inactive)
COC(=O)N/N=C/c1c[n+]([O-])c2ccccc2[n+]1[O-]	101% (inactive)
Cc1nc(-n2[nH]c(=O)ccc2=O)sc1N=Nc1ccccc1	99.8% (inactive)
CC1(Cc2ccccc2)CC2=C(C(=O)O1)C(c1ccccc1)NC(=O)N2 (stereo unspecified)	94.5% (inactive)
Cc1ccc(/C=C/c2c(C(=O)/C=C/c3ccccc3)c(C)nc3ccccc23)cc1	-23.2% (active)
CC1=C2[C@@H](CC1)[C@]1(C)O[C@@](C3CC3)(C[C@H]1OC(=O)CO)[C@H]2OC(=O)/C=C/c1ccccc1	109% (inactive)
COc1ccc(S(=O)(=O)Nc2cc(Sc3cccc4cccnc34)c(O)c3ccccc23)cc1	-6.48% (active)
CCN(CC)CCCN1C(=O)c2c(c(C)c3c(oc4cc(OC)ccc43)c2C)C1=O	95.5% (inactive)
CN1Cn2c(ccc2C(F)(F)F)C(=O)CS1(=O)=O	94.3% (inactive)
O=c1cc(N/N=C/c2ccc(F)cc2)c2cc(Cl)ccc2[nH]1	104% (inactive)
Cc1cccc(-c2nnc(SCC(=O)Nc3ncc(Cc4ccccc4)s3)n2N2C(=O)CSC2=S)c1	36.6% (inactive)
COc1ccc(/C(C)=C(\c2ccc(OCCN3CCCCCC3)cc2)c2ccc(OC(=O)C3CCCCC3)cc2)cc1	-85.4% (active)
COc1ccc2c(c1)c(C(=O)c1nc(-c3cn(C)c4ccccc34)no1)cn2C	97.2% (inactive)
CCOC(=O)c1nnn(Cc2cc(=O)oc3c2ccc2ccccc23)c1C	98.8% (inactive)

What follows are compounds tested on UACC-257 melanoma in the same assay as above. Conditions: 10 µM unless noted.

Compound	growth
ON=C1CCCCCCCC1	104% (inactive) and 107% (inactive)
CCOC(=O)N(O)c1ccc(/C=C/c2ccccc2)cc1	-40.5% (active) and -36.8% (active)
O=S(=O)(O)c1ccc(N=Nc2ccc(N=Nc3cccc4ccccc34)c(S(=O)(=O)O)c2)cc1	107% (inactive)
COc1ccc(-c2nn3c(-c4cc(F)c(Cl)cc4Cl)nnc3s2)cc1	72.6% (inactive)
CCc1c2c(nc3ccc(OCc4ccc(B5OC(C)(C)C(C)(C)O5)cc4)cc13)-c1cc3c(c(=O)n1C2)COC(=O)[C@]3(O)CC	-9.18% (active)
O=C(O)c1ccccc1Cc1ccc(F)c2ccccc12	107% (inactive) and 98.8% (inactive)
CCCCC1COc2cccc3c2N1C=C/C3=C\C(=O)N(C)c1cccc(Cl)c1 (stereo unspecified)	103% (inactive)
COc1ccc(/C=C2\COc3ccc(O)c(O)c3C2=O)c(OC)c1OC	45.6% (inactive)
CC12OC(CC(O)C1O)n1c3ccccc3c3c4c(c5c6ccccc6n2c5c31)C(=O)N(CCN1CCOCC1)C4=O (stereo unspecified)	14.7% (inactive)
COc1ccc(/C=N/C2=C(C#N)C(c3ccccc3)c3c(ccc4ccccc34)O2)cc1 (stereo unspecified)	61.8% (inactive)
COc1ccc(-c2cc3cnc4ccccc4c3oc2=O)cc1	96.4% (inactive)
O=C(/C=C/c1ccc(F)cc1)Nc1ncc(Cc2ccc(F)cc2)s1	60.3% (inactive)
COc1cc(/C=C2\CCC/C(=C\c3cc(CN4CCCC4)c(O)c(OC)c3)C2=O)cc(CN2CCCC2)c1O	86.6% (inactive)
CN(C)CCCn1c2c(c3ccc(N4CCNCC4)cc3c1=O)C(=O)c1ccccc1-2	37.3% (inactive)
C=CCOc1ccc(/C=C2\SC(=S)N(CCc3ccc(O)cc3)C2=O)cc1	92.6% (inactive)
CCOC(=O)C1=C(C)N=C2SC=C(c3ccc(F)cc3)N2[C@H]1c1cn(-c2ccccc2)nc1-c1ccc(Cl)cc1	81.5% (inactive)
COc1ccc(/C=N/NC(=O)CN2CCN(c3cc4c(cc3F)c(=O)c(C(=O)O)cn4C3CC3)CC2)cc1O	89.5% (inactive)
COc1cccc(C2C(C#N)=C(N)Oc3cc(OCCCCCC[P+](c4ccccc4)(c4ccccc4)c4ccccc4)ccc32)c1 (stereo unspecified)	-21.5% (active)
Cc1nn(-c2nc(-c3cc4ccccc4oc3=O)cs2)c(C)c1N=Nc1ccccc1	103% (inactive)

Compound	growth
Cn1cc2c(=O)nc3c(-c4nc5ccccc5[nH]4)n[nH]n3c2n1	72.9% (inactive)
O=C1c2cccc3cccc(c23)C(=O)N1N1C(=O)c2cccc3c(N4CCNCC4)ccc(c23)C1=O	95.2% (inactive)
Cc1nc2sc(C(=O)Nc3cccc4ncccc34)c(N)c2cc1C(C)O (stereo unspecified)	75.9% (inactive)
CCOC(=O)c1nc2c3ccccc3cnn2c1C(=O)c1ccc(OC)cc1	95.4% (inactive)
O=C1/C(=C/c2ccccc2[N+](=O)[O-])Cc2ccccc21	64.4% (inactive) and 71.8% (inactive)
COc1cc(/C=C2/C=C(c3ccc(C(C)(C)C)cc3)N(CCc3ccc(S(N)(=O)=O)cc3)C2=O)cc(OC)c1OC	62.2% (inactive)
COC(=O)N/N=C/c1c[n+]([O-])c2ccccc2[n+]1[O-]	95.1% (inactive)
Cc1nc(-n2[nH]c(=O)ccc2=O)sc1N=Nc1ccccc1	109% (inactive)
CC1(Cc2ccccc2)CC2=C(C(=O)O1)C(c1ccccc1)NC(=O)N2 (stereo unspecified)	101% (inactive)
Cc1ccc(/C=C/c2c(C(=O)/C=C/c3ccccc3)c(C)nc3ccccc23)cc1	12.3% (inactive)
CC1=C2[C@@H](CC1)[C@]1(C)O[C@@](C3CC3)(C[C@H]1OC(=O)CO)[C@H]2OC(=O)/C=C/c1ccccc1	92.1% (inactive)
COc1ccc(S(=O)(=O)Nc2cc(Sc3cccc4cccnc34)c(O)c3ccccc23)cc1	-17% (active)
CCN(CC)CCCN1C(=O)c2c(c(C)c3c(oc4cc(OC)ccc43)c2C)C1=O	114% (inactive)
CN1Cn2c(ccc2C(F)(F)F)C(=O)CS1(=O)=O	102% (inactive)
O=c1cc(N/N=C/c2ccc(F)cc2)c2cc(Cl)ccc2[nH]1	85.8% (inactive)
Cc1cccc(-c2nnc(SCC(=O)Nc3ncc(Cc4ccccc4)s3)n2N2C(=O)CSC2=S)c1	64.4% (inactive)
COc1ccc(/C(C)=C(\c2ccc(OCCN3CCCCCC3)cc2)c2ccc(OC(=O)C3CCCCC3)cc2)cc1	-71.4% (active)
COc1ccc2c(c1)c(C(=O)c1nc(-c3cn(C)c4ccccc34)no1)cn2C	89% (inactive)
CCOC(=O)c1nnn(Cc2cc(=O)oc3c2ccc2ccccc23)c1C	94% (inactive)
